# Measurements taken from PubChem BioAssay (NCATS).
# Inconclusive results are not listed. Values without a mark were called inactive. Activity calls are given as the source filed them. Calls follow the shape of the dose curve; as a rule, active = well fitted inhibition curve with a large enough effect; inconclusive = small, poorly fitted or top-dose-only effect; inactive = flat fitted curve, though single readings scatter.
# Experiment: qHTS profiling for inhibitors of Plasmodium falciparum proliferation (AID 504749); also: nearly all actives have a fitted effect of over 60% in size;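 as to activity, negative = inhibition: 0% = DMSO vehicle and full inhibition = artemisinin control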
# Conditions: P. falciparum in erythrocytes, SYBR Green DNA, 72 h
# Outline: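 SYBR Green fluorescence (ex 485 nm, em 535 nm) reports parasite DNA after 72 h compound exposure of infected red cells at 0.3% parasitemia, 2.5% hematocrit; signal normalized to 0.29 uM artemisinin and vehicle wells.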
# [1] = at 28.7 µM (top of the series), parasite line A
# [2] = at 28.7 µM (top of the series), parasite line B
# [3] = at 12.8 µM (top of the series), parasite line A
# [4] = at 12.8 µM (top of the series), parasite line B
# Potency is read from the fitted curve at half-maximal effect.
structure (smiles),measurement,setting,value
S=C1SCN(Cc2ccccc2)CN1Cc1ccccc1,"activity, negative = inhibition",[1],-6.7%
O=C(O)COc1ccccc1/C=N/NC(=O)c1ccncc1,"activity, negative = inhibition",[1],7.51%
same,"activity, negative = inhibition",[2],0.92%
N[C@@H](Cc1cc(I)c(Oc2ccc(O)c(I)c2)c(I)c1)C(=O)O,"activity, negative = inhibition",[1],-3.92%
O=C(c1cc2ccccc2o1)N1CCN(Cc2ccccc2)CC1,Potency,parasite line A,7.94 µM (active)
COc1ccc2nc(NC(=O)Nc3ccccc3)sc2c1,"activity, negative = inhibition",[2],5.72%
CC(=O)Nc1c(I)c(C(=O)O)c(I)c(N(C)C(C)=O)c1I,"activity, negative = inhibition",[2],-11.8%
OCc1ccccc1,"activity, negative = inhibition",[2],-27.8%
C[C@H](CCC(=O)O)[C@H]1CC[C@H]2[C@@H]3CC[C@@H]4C[C@H](O)CC[C@]4(C)[C@H]3C[C@H](O)[C@]12C,"activity, negative = inhibition",[1],0.235%
Nc1ccc(N=Nc2ccccc2)c(N)n1,Potency,parasite line A,10 µM (active)
O=C1c2ccccc2C(=O)C1c1ccc(F)cc1,"activity, negative = inhibition",[1],-6.63%
same,"activity, negative = inhibition",[2],2.77%
COc1cc(S(C)=O)ccc1-c1nc2ncccc2[nH]1 (stereo unspecified),"activity, negative = inhibition",[1],6.38%
same,"activity, negative = inhibition",[2],-9.68%
C[C@]12CC[C@@H]3c4ccc(OC(=O)c5ccccc5)cc4CC[C@H]3[C@@H]1CC[C@@H]2O,"activity, negative = inhibition",[1],-13.9%
same,"activity, negative = inhibition",[2],5.42%
Cc1cccc(C)c1NC(=O)NC1=CCCN1C,"activity, negative = inhibition",[1],5.4%
same,"activity, negative = inhibition",[2],1.38%
OC/C=C/c1ccccc1,"activity, negative = inhibition",[1],-0.356%
OCCCNc1ccccc1,"activity, negative = inhibition",[1],8.17%
same,"activity, negative = inhibition",[2],6.74%
CCCCCc1ccc(C)cc1O,"activity, negative = inhibition",[1],-9.62%
O=P(O)(O)OP(=O)(O)O,"activity, negative = inhibition",[1],-13.9%
O=c1n(CC2CO2)c(=O)n(CC2CO2)c(=O)n1CC1CO1 (stereo unspecified),"activity, negative = inhibition",[2],-29.5%
CCCCCCCCCCCCCCCCOCCOCCOCCOCCOCCOCCOCCOCCOCCOCCOCCOCCOCCOCCOCCOCCOCCOCCOCCOCCO,Potency,parasite line A,15.8 µM (active)
NC(=O)[C@@H]1CCCN1C(=O)[C@H](Cc1cnc[nH]1)NC(=O)[C@@H]1CCC(=O)N1,"activity, negative = inhibition",[1],0.117%
same,"activity, negative = inhibition",[2],4.94%
CCOC(=O)c1c[nH]c2cc(OCC(C)C)c(OCC(C)C)cc2c1=O,Potency,parasite line A,0.0398 µM (active)
same,Potency,parasite line B,0.0562 µM (active)
CCCC(CCC)C(=O)OC1C[C@H]2CC[C@@H](C1)[N+]2(C)C (stereo partly specified),Potency,parasite line A,5.62 µM (active)
O=C(OCc1ccccc1)c1cccnc1,"activity, negative = inhibition",[1],-26.7%
CC(C)(Oc1ccc(C2CCCc3ccccc32)cc1)C(=O)O (stereo unspecified),"activity, negative = inhibition",[1],0.13%
same,"activity, negative = inhibition",[2],7.8%
Cc1nc(NS(=O)(=O)c2ccc(N)cc2)nc(C)c1Br,"activity, negative = inhibition",[1],7.52%
same,"activity, negative = inhibition",[2],-0.222%
NCC[C@H](O)C(=O)N[C@@H]1C[C@H](N)[C@@H](O[C@H]2O[C@H](CN)CC[C@H]2N)[C@H](O)[C@H]1O[C@H]1O[C@H](CO)[C@@H](O)[C@H](N)[C@H]1O,"activity, negative = inhibition",[1],-7.43%
same,"activity, negative = inhibition",[2],9.77%
Cc1cc2nc3c(=O)[nH]c(=O)nc-3n(C[C@H](O)[C@H](O)[C@H](O)COP(=O)(O)OP(=O)(O)OC[C@H]3O[C@@H](n4cnc5c(N)ncnc54)[C@H](O)[C@@H]3O)c2cc1C,"activity, negative = inhibition",[1],-1.67%
same,"activity, negative = inhibition",[2],14.9%
C=C1C(CCl)(CCl)C2(Cl)C(Cl)C(Cl)C1(Cl)C2(Cl)Cl (stereo unspecified),Potency,parasite line A,2.51 µM (active)
same,Potency,parasite line B,1.26 µM (active)
CCOC(=O)Cc1ccc(-c2ccccc2)cc1,"activity, negative = inhibition",[1],8.04%
CCC(=O)c1ccc2c(c1)N(CCCN1CCN(CCO)CC1)c1ccccc1S2,Potency,parasite line A,10 µM (active)
same,Potency,parasite line B,11.2 µM (active)
NC(=O)C1c2ccccc2CCc2ccccc21,"activity, negative = inhibition",[1],-4.87%
same,"activity, negative = inhibition",[2],8.64%
CCCCCCCCCCCCCCCCCC[N+](C)(C)CCC[Si](OC)(OC)OC,"activity, negative = inhibition",[1],12.9%
CC(C)NCC(O)COc1ccccc1-n1cccc1 (stereo unspecified),"activity, negative = inhibition",[1],18.2%
same,"activity, negative = inhibition",[2],-1.41%
CCN(CC)CCCC(C)Nc1cc(/C=C/c2ccccc2Cl)nc2cc(Cl)ccc12 (stereo unspecified),Potency,parasite line A,1.78 µM (active)
same,Potency,parasite line B,2 µM (active)
CC(=O)Nc1ccc(NC(=S)NC(=O)c2ccc(C(C)(C)C)cc2)cc1,"activity, negative = inhibition",[2],-2.21%
CCCCCCCCCCCCOCCCN,"activity, negative = inhibition",[1],-4.13%
same,"activity, negative = inhibition",[2],8.54%
O=P(O)(O)OP(=O)(O)OP(=O)(O)O,"activity, negative = inhibition",[1],-4.84%
same,"activity, negative = inhibition",[2],8.54%
Cc1ccccn1,"activity, negative = inhibition",[1],14.6%
same,"activity, negative = inhibition",[2],15%
CN1C(C(=O)Nc2ccccn2)C(=O)c2sc(Cl)cc2S1(=O)=O (stereo unspecified),"activity, negative = inhibition",[1],8.71%
same,"activity, negative = inhibition",[2],-14.1%
Cc1ncc[nH]1,"activity, negative = inhibition",[1],1.23%
same,"activity, negative = inhibition",[2],14.4%
C=CCOc1ccc(CC(=O)O)cc1Cl,"activity, negative = inhibition",[1],8.56%
same,"activity, negative = inhibition",[2],1.68%
C[C@@](Cc1ccc(O)c(O)c1)(NN)C(=O)O,"activity, negative = inhibition",[1],-19.2%
same,"activity, negative = inhibition",[2],-6.85%
Cc1ncc(COP(=O)(O)O)c(CN)c1O,"activity, negative = inhibition",[1],-3.16%
same,"activity, negative = inhibition",[2],3.16%
CCCOC(=O)c1ccccc1O,"activity, negative = inhibition",[1],3.1%
same,"activity, negative = inhibition",[2],6.22%
CCCCC[C@H](O)/C=C/[C@@H]1[C@H]2C/C(=C/CCCC(=O)O)O[C@H]2C[C@H]1O,"activity, negative = inhibition",[1],-0.331%
same,"activity, negative = inhibition",[2],0.715%
c1ccc(-n2cnnn2)cc1,"activity, negative = inhibition",[1],4.13%
same,"activity, negative = inhibition",[2],-7.64%
NCCN,"activity, negative = inhibition",[1],5.04%
same,"activity, negative = inhibition",[2],2.26%
CCCC(=O)O,"activity, negative = inhibition",[1],7.39%
same,"activity, negative = inhibition",[2],16.4%
O=C1c2ccccc2C(=O)c2c1ccc(O)c2O,"activity, negative = inhibition",[1],4.44%
same,"activity, negative = inhibition",[2],-3.93%
CC1=CC(=O)NS(=O)(=O)O1,"activity, negative = inhibition",[1],0.853%
same,"activity, negative = inhibition",[2],6.07%
COc1ccc2c(c1)OC(C)(C)C(c1ccccc1)C2c1ccc(OCCN2CCCC2)cc1 (stereo unspecified),Potency,parasite line A,2.24 µM (active)
same,Potency,parasite line B,3.98 µM (active)
COc1ccc(/C=N/NC(=O)c2ccncc2)c(C(=O)O)c1OC,"activity, negative = inhibition",[1],15.9%
same,"activity, negative = inhibition",[2],-6.37%
c1ccc2ccccc2c1,"activity, negative = inhibition",[1],8.79%
same,"activity, negative = inhibition",[2],4.51%
O=C(O)c1ccc(NC(=O)[C@H](Cc2ccc(O)cc2)NC(=O)c2ccccc2)cc1,"activity, negative = inhibition",[1],3.76%
same,"activity, negative = inhibition",[2],5.17%
CC(=O)Oc1cccc(C(=O)O)c1OC(C)=O,"activity, negative = inhibition",[1],7.04%
same,"activity, negative = inhibition",[2],3.67%
CC(=O)N=c1sc(S(N)(=O)=O)nn1C,"activity, negative = inhibition",[3],-0.509%
same,"activity, negative = inhibition",[4],-5.64%
Nc1nc(=O)n([C@@H]2CS[C@H](CO)O2)cc1F,"activity, negative = inhibition",[1],2.36%
same,"activity, negative = inhibition",[2],4.33%
CN1C(=O)C[C@@H](C(=O)N[C@@H](Cc2cnc[nH]2)C(=O)N2CCC[C@H]2C(N)=O)NC1=O,"activity, negative = inhibition",[1],13.6%
same,"activity, negative = inhibition",[2],-7.4%
CC(=O)Nc1ccc(OC(=O)c2ccccc2O)cc1,"activity, negative = inhibition",[1],-9.69%
same,"activity, negative = inhibition",[2],13.7%
CC(C)CCC[C@@H](C)[C@H]1CC[C@H]2[C@@H]3CC[C@@H]4C[C@H](O)CC[C@]4(C)[C@H]3CC[C@]12C,"activity, negative = inhibition",[1],-5.47%
same,"activity, negative = inhibition",[2],5.75%
C(=C\c1ccncc1)/c1ccccc1,"activity, negative = inhibition",[1],-2.95%
same,"activity, negative = inhibition",[2],-9.52%
O=C(O)[C@H]1CN(C/C=C/P(=O)(O)O)CCN1,"activity, negative = inhibition",[1],5.03%
same,"activity, negative = inhibition",[2],6.62%
CCOC(C)OCC,"activity, negative = inhibition",[1],-1.66%
same,"activity, negative = inhibition",[2],-9.74%
CCOC(=O)[C@@H](N)CS,"activity, negative = inhibition",[1],-7.81%
same,"activity, negative = inhibition",[2],16.4%
O=C(NNCS(=O)(=O)O)c1ccncc1,"activity, negative = inhibition",[1],13.1%
same,"activity, negative = inhibition",[2],6.08%
COC(=O)CCC[N+](C)(C)C,"activity, negative = inhibition",[1],18.8%
same,"activity, negative = inhibition",[2],3.25%
OC[C@H]1O[C@@H]2O[C@H]3[C@H](O)[C@@H](O)[C@@H](O[C@H]4[C@H](O)[C@@H](O)[C@@H](O[C@H]5[C@H](O)[C@@H](O)[C@@H](O[C@H]6[C@H](O)[C@@H](O)[C@@H](O[C@H]7[C@H](O)[C@@H](O)[C@@H](O[C@H]1[C@H](O)[C@H]2O)O[C@@H]7CO)O[C@@H]6CO)O[C@@H]5CO)O[C@@H]4CO)O[C@@H]3CO,"activity, negative = inhibition",[1],6.28%
same,"activity, negative = inhibition",[2],7.95%
CN1C(=O)OC(C)(C)C1=O,"activity, negative = inhibition",[3],-13.9%
same,"activity, negative = inhibition",[4],4.58%
CC(C)(CO)[C@@H](O)C(=O)NCCC(=O)NCCSSCCNC(=O)CCNC(=O)[C@H](O)C(C)(C)CO,"activity, negative = inhibition",[1],-1%
same,"activity, negative = inhibition",[2],-2.45%
C[C@]12CCC(=O)C[C@@H]1CC[C@@H]1[C@@H]2CC[C@]2(C)C=CC[C@@H]12,"activity, negative = inhibition",[1],-20.9%
same,"activity, negative = inhibition",[2],-5.73%
CC1C(=O)CC2C3(C)CCC2(C(C)C(=O)O)C(=O)C13 (stereo unspecified),"activity, negative = inhibition",[1],5.64%
same,"activity, negative = inhibition",[2],13.7%
CC(C)(COP(=O)(O)OP(=O)(O)OC[C@H]1O[C@@H](n2cnc3c(N)ncnc32)[C@H](O)[C@@H]1OP(=O)(O)O)C(O)C(=O)NCCC(=O)NCCS (stereo partly specified),"activity, negative = inhibition",[1],7.03%
same,"activity, negative = inhibition",[2],2.39%
O=C(NCCNCC(O)COc1ccc(O)cc1)N1CCOCC1 (stereo unspecified),"activity, negative = inhibition",[1],8.13%
same,"activity, negative = inhibition",[2],8.21%
C=CC(C)(O)CC/C=C(\C)CCC=C(C)C (stereo unspecified),"activity, negative = inhibition",[1],2.76%
same,"activity, negative = inhibition",[2],-4.38%
O.O.O.O.O.O.O.O=S(=O)([O-])[O-].[Co+2],Potency,parasite line A,11.2 µM (active)
same,Potency,parasite line B,8.91 µM (active)
COc1ccc(-c2noc(CC(=O)O)c2-c2ccc(OC)cc2)cc1,"activity, negative = inhibition",[1],5.47%
same,"activity, negative = inhibition",[2],9.58%
O=C1CCC(c2ccccc2)(C2CCN(Cc3ccccc3)CC2)C(=O)N1 (stereo unspecified),"activity, negative = inhibition",[1],7.2%
same,"activity, negative = inhibition",[2],9.21%
